Most compounds without a hit are left out; they make up all but 3.9% or so of the library.
BoNT F protease – inhibitors of Botulinum neurotoxin F light chain protease | Multiplex microsphere protease cleavage assay, flow cytometry | inhibition, % at 10 µM | actives 0.22% (n = 360,000); in the data active = inhibition above about 35%, passing the limit was not always enough; inconclusive = no clear call, values can overlap the other calls; note: plate controls were buffer without enzyme for full effect and enzyme alone for no effect
3CLpro inhibitor – SARS-CoV 3CLpro protease inhibition. P0C6X7. recombinant SARS-CoV 3CLpro, quenched FRET peptide cleavage. inhibition, % at 6 µM. actives 0.14% (n = 290,000); in the data active = inhibition above about 12%
BoNT-A LC inh2 – blocks Botulinum neurotoxin A light chain protease; actives 0.17% (n = 360,000); inhibition, % at 10 µM; multiplex microsphere protease substrate cleavage, flow cytometry; AID 588499; note: plate controls were buffer without enzyme for full effect and enzyme alone for no effect
VHR inh abs – blocks human VHR1 dual specificity phosphatase; P51452; recombinant VHR phosphatase, pNPP absorbance; inhibition, % at 13.3 µM; actives 0.52% (n = 290,000); AID 1654; in the data active = inhibition above about 50%
Bead autofluor – flagged as autofluorescent in microsphere protease counterscreen; compound autofluorescence counterscreen, microsphere flow cytometry; stronger effect = higher value; fluorescence intensity (test concentration not listed); actives 3.1% (n = 360,000); AID 624483; in the data active = fluorescence intensity above about 16000; inconclusive = no clear call, values can overlap the other calls
Anthrax LF prot – blocks Bacillus anthracis lethal factor protease | P15917 | actives 0.12% (n = 360,000) | multiplex microsphere protease cleavage assay, LF | inhibition, % at 10 µM | AID 588501; note: plate controls were buffer without enzyme for full effect and enzyme alone for no effect
BoNT-A LC CP1 – blocks botulinum neurotoxin A light chain protease | shares compounds with BoNT F protease | multiplex microsphere protease assay, flow cytometry | inhibition, % at 10 µM | actives 3% (n = 720); in the data active = inhibition above about 32%
BoNTF LC inh 1 – blocks botulinum neurotoxin F light chain protease; 720 tested, under 10 active; shares compounds with BoNT F protease; multiplex microsphere protease cleavage assay, flow cytometry; inhibition, % at 10 µM; call rule not given here
LF protease CP1 – Bacillus anthracis lethal factor protease inhibition | shares compounds with BoNT F protease | 720 tested, under 10 active | multiplex microsphere protease cleavage assay, LF | inhibition, % at 10 µM | AID 602142; call rule not given here
* hit, by the source's call; ? = inconclusive; . = no result given; + = active, no number. Cut-off read from the data, not from the text of the source, unless noted: active = inhibition above about 30%; inconclusive = no clear call, values can overlap the other calls; inactive = below that.

SMILES	BoNT F protease	3CLpro inhibitor	BoNT-A LC inh2	VHR inh abs	Bead autofluor	Anthrax LF prot	BoNT-A LC CP1	BoNTF LC inh 1	LF protease CP1
O=C(NCc1ccc2c(c1)OCO2)c1cccc(C(=O)NCc2ccc3c(c2)OCO3)c1	-7	5	0	5	3491	-3	.	.	.
CC(C(=O)Nc1cccnc1)N1C(=O)c2ccccc2C1=O (configuration not stated)	12	-3	1	32	9496	1	.	.	.
C=CCN(c1cccc(C(F)(F)F)c1)S(=O)(=O)c1cccc(C(=O)OCC(=O)Nc2ccccc2)c1	-4	2	-1	8	8162	-2	.	.	.
CC(=O)Nc1ccc(-c2csc(-c3cccnc3)n2)cc1	11	1	0	-13	3305	-14	.	.	.
O=C(Nc1c[nH]c(=O)[nH]c1=O)c1cc([N+](=O)[O-])cc([N+](=O)[O-])c1	135*	1	-5	.	4035	7	1	76*	1
CCN(CC)C(=O)CSc1nc(Cc2ccccc2)nc2ccccc12	?	3	2	39	4268	40*	2	0	2
COc1cc(C2Nc3cccc4cccc(c34)N2)ccc1O	?	-1	-5	13	3240	-15	.	.	.
CCOC(=O)CSc1n[nH]c(-c2ccco2)n1	-1	2	0	-9	5814	-4	.	.	.
O=C(NCCC1=CCCCC1)C1CCN(S(=O)(=O)N2CCOCC2)CC1	-4	-3	-2	29	20881*	-2	.	.	.
CCc1ccc(OCc2nnc(SCC(=O)Nc3cccc(C(=O)N4CCOCC4)c3)o2)cc1	46*	-1	5	-17	2064	1	1	0	0
CCOc1ccc(NC(=O)c2ccc(Cl)c(NC(=O)c3ccco3)c2)cc1	38*	0	1	5	3511	14	-2	-6	-3
COc1ccc(C)cc1S(=O)(=O)N1CCC2(CC1)OCCN2S(=O)(=O)c1cccs1	10	.	1	.	4086	1	.	.	.
COc1ccc(C(=O)Nc2nc(-c3ccc([N+](=O)[O-])cc3)c(-c3ccc(OC)cc3)s2)cc1	22	6	38*	9	7771	33*	14	9	12
CC(C)n1c2ccccc2c2nc3ccccc3nc21	2	3	55*	-19	4635	27	25	3	12
COc1ccc(-c2cc3ccccc3n2CC(O)Cn2nc(C)cc2C)cc1 (configuration not stated)	-38	0	152*	6	3026	49*	0	-4	-2
CC(C)(C)c1ccc(-c2noc(-c3ccc4c(c3)CCO4)n2)cc1	.	3	.	4	.	.	.	.	.
Cn1nc(C(=O)NCc2ccccc2)c2ccccc2c1=O	-2	-2	0	13	3811	2	.	.	.
CC(OC(=O)CNC(=O)c1sc2ccccc2c1Cl)C(=O)NC1(C#N)CCCCC1 (configuration not stated)	-6	.	0	.	4378	-2	.	.	.
O=[N+]([O-])c1ccc(C(O)CN2CCN(c3ccccc3)CC2)cc1 (configuration not stated)	22	0	-2	20	3847	5	.	.	.
O=C(CC1C(=O)NCCN1C(=O)Nc1ccccc1)Nc1cc(Cl)cc(Cl)c1 (configuration not stated)	-8	2	-4	19	6347	-2	.	.	.
CCC1(C)Cc2c(C#N)c(SC)nc(N3CCOCC3)c2CO1 (configuration not stated)	?	.	0	.	3640	32*	1	-1	1
Oc1ccccc1-c1nnc(-c2ccc(C(F)(F)F)cc2)o1	35*	0	1	13	3316	1	0	-3	1
Cc1ccc(S(=O)(=O)c2cc(C)cc(S(=O)(=O)Nc3ccc(C(=O)O)cc3)c2C)cc1	39*	0	-2	-4	3745	6	0	1	0
O=c1[nH]c2ccccc2nc1NCCN1CCOCC1	-4	1	0	-10	2704	-4	.	.	.
COc1ccc(C(=O)c2sc3nc(C)cc(-c4cccs4)c3c2N)cc1	17	2	56*	11	3055	20	28	8	14
SMILES	BoNT F protease	3CLpro inhibitor	BoNT-A LC inh2	VHR inh abs	Bead autofluor	Anthrax LF prot	BoNT-A LC CP1	BoNTF LC inh 1	LF protease CP1
O=C(NC1CCCCC1)N1CCCC(c2nc3ccccc3[nH]2)C1 (configuration not stated)	18	4	14	24	15663	-17	.	.	.
CSc1ccccc1NC(=O)CSc1nnnn1-c1ccccc1SC	-11	1	-1	4	4278	-3	.	.	.
CCOC(=O)C1CCN(C(=O)c2ccc3nc(-c4ccc(OC)cc4)c(-c4ccc(OC)cc4)nc3c2)CC1	20	3	30*	-14	5131	11	12	-2	3
O=C(NCCn1ccc2ccccc21)C1CCCCC1	-5	7	1	39	5958	-1	.	.	.
COc1ccccc1NC(=O)c1ccccc1C(=O)O	-1	3	-1	4	4182	-2	.	.	.
CCCS(=O)(=O)NC(=O)C1(C)CCN(C(=O)Cc2cccc3ccccc23)C1 (configuration not stated)	1	.	0	.	3997	1	.	.	.
Cc1cc(C)n(CC(O)Cn2c(C)c(C)c3ccccc32)n1 (configuration not stated)	35*	-4	4	2	4825	7	0	-2	4
CCN1CCN(S(=O)(=O)c2ccc(Cl)c(C(=O)N(C)Cc3ccc(Cl)cc3Cl)c2)CC1	-12	1	-1	-9	4613	-2	.	.	.
CN(CCOc1ccccc1)C(=O)c1cc([N+](=O)[O-])cc([N+](=O)[O-])c1	42*	7	5	16	4483	2	-1	-10	-2
COc1ccc([C@@H](O)[C@@H](N)c2ccccc2)cc1	?	.	0	.	3097	38*	0	1	1
CCC(C)OC(=O)C1=C(C)NC(=O)NC1c1ccc(F)cc1 (configuration not stated)	-6	-2	-1	32	10770	0	.	.	.
COc1ccc(-c2cc(-c3cccs3)nc3sc(C#N)c(N)c23)cc1	8	4	40*	14	2358	16	12	-1	2
CN1CCN(c2nc(C(N)=O)cc(-c3ccccc3)n2)CC1	36*	-1	0	8	4065	0	1	-4	-2
COc1cccc(C(=O)N2CCN(Cc3ccc(OC)cc3OC)CC2)c1	-9	0	2	6	3372	-8	.	.	.
CCc1ccc(Nc2nc3ccccc3c(=O)s2)cc1	76*	10	8	-6	5006	33*	0	-3	-1
COc1cc(NC(=O)[C@@H]2O[C@H](CO)[C@@H](O)[C@H]2O)cc(OC)c1OC	0	.	0	.	3648	1	.	.	.
N#Cc1sc2nc(C3CC3)cc(-c3ccc(Cl)cc3)c2c1N	-4	-8	6	-5	1998	0	.	.	.
CCOC(=O)C1CCCN(C(=O)Cc2c(F)cccc2Cl)C1 (configuration not stated)	0	-1	-1	23	12928	1	.	.	.
